The record followed here is PubChem BioAssay (Tox21).

Structures are written as SMILES. Values joined by “and” are separate entries in the source; they are usually repeats but may differ in a detail not shown here. Equal values may be shown once. A number with no mark means an inactive call. Records with an inconclusive call do not appear. Active and inactive are the calls of the source. Unless noted, calls follow the shape of the dose curve; as a rule, active = well fitted curve in the direction sought with a large enough effect in the repeat runs; inconclusive = weak or mixed curves; inactive = no such curve, though single readings can be large; an effect the other way counts as inactive or inconclusive.

A short description of assay [1]: qHTS assay to identify small molecule HDAC inhibitors (AID 1259364). Also: top concentration of the series differs between compounds; nearly all actives have a fitted effect of over 45% in size. Put shortly: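 Wild-type HCT-116 cells, plated overnight at 37 C, exposed to compounds 2 hr at 37 C; luminogenic HDAC-Glo substrate then added 30 min at room temperature. Luminescence reports relative endogenous class I/II HDAC activity.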
Assay [2] can be described thus: qHTS assay to identify small molecule HDAC inhibitors - cell viability counter screen (AID 1259365). Also: series mostly up to about 92 µM; nearly all actives have a fitted effect of over 50% in size. Put shortly:
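CellTiter-Glo luminescence (30 min, room temperature) reported viability after a 2 h compound exposure at 37 C. Cells: wild-type HCT-116, 1,500 per well, seeded the night before.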
(In general: qHTS replaces the single test concentration by a dilution series.)

Assay [3] can be described thus: qHTS assay to identify small molecule agonists of the sonic hedgehog signaling (Shh) pathway - cell viability counter screen (AID 1259366). Also: nearly all actives have a fitted effect of over 50% in size. Also: potency is read from the fitted curve at half-maximal effect. An outline of the steps: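 Cytotoxicity counter screen: CellTiter-Fluor reagent added after 23 h compound exposure, then 1 h at 37C and fluorescence read. Cells were 3T3 Gli1-Luc, seeded 2,000 per well and dosed 4 h post-plating.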

A short description of assay [4]: qHTS assay to identify small molecule antagonists of the sonic hedgehog signaling (Shh) pathway - cell viability counter screen (AID 1259367). Also: nearly all actives have a fitted effect of over 55% in size. Also: potency is read from the fitted curve at half-maximal effect. An outline of the steps:
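NIH/3T3-derived Gli1-Luc reporter cells (2,000 per well) rested 4 hr at 37 C, then received DMSO compounds plus conditioned medium. After 23 hr of treatment, CellTiter-Fluor was added for 1 hr at 37C and fluorescence read.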

A short description of assay [5]: qHTS assay to identify small molecule agonists of the sonic hedgehog signaling (Shh) pathway (AID 1259368; calls by dose curve; also: nearly all actives have a fitted effect of over 15% in size; also: potency is read from the fitted curve at half-maximal effect;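 as to activity change: NIH/3T3-derived 3T3Gli1-Luc cells carrying a stable Gli1-driven firefly luciferase reporter; series mostly up to about 92 µM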). Put shortly: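 NIH/3T3-derived 3T3Gli1-Luc cells with stably integrated Gli1-driven firefly luciferase, 2,000 cells/well, compounds added after 4 hr. Incubated 24 hr at 37C, 5% CO2; luminescence read after 30 min with luciferase reagent at room temperature.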

Assay [6] concerns the target Estrogen receptor beta (Homo sapiens) (UniProt Q92731). Nature of the assay: qHTS assay to identify small molecule agonists of the estrogen receptor beta (ER-beta) signaling pathway (AID 1259377; active = well fitted activation curve with a large enough effect in the signal ratio in the repeat runs, not every such curve was filed as active; the % refers to the signal ratio). Put shortly:
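Ratiometric beta-lactamase FRET read-out came after 2 h substrate loading at room temperature. It followed 16 h compound treatment at 37C of GripTite HEK293T cells carrying a UAS-bla reporter, plated in 2% charcoal-stripped FBS medium.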

Assay [7] can be described thus: qHTS assay to identify small molecule antagonists of the sonic hedgehog signaling (Shh) pathway (AID 1259369; calls by dose curve; also: nearly all actives have a fitted effect of over 45% in size; also: potency is read from the fitted curve at half-maximal effect). An outline of the steps: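 NIH/3T3-derived Gli1-Luc reporter cells plated 4 h, dosed with compound, then stimulated with conditioned medium for 24 h at 37 C. Firefly luciferase luminescence read after 30 min with detection reagent at room temperature.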
The nature of assay [8]: qHTS assay to identify small molecule phospholipidosis (PLD) inducers (AID 1259344; active = well fitted curve in the direction sought with a large enough effect; an effect the other way counts as inactive or inconclusive). An outline of the steps: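 HepG2 cells on collagen I, attached 4 h at 37 C, were co-treated with compound and LipidTOX Red dye for 24 h at 37 C, then fixed with paraformaldehyde plus Hoechst 33342 and imaged by high-content microscopy for phospholipid accumulation.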
% is scaled to controls: 0 for no effect and ±100 for the full control effect.

Estrogen receptor beta (Homo sapiens), sequence (Q92731 whole entry, looked up): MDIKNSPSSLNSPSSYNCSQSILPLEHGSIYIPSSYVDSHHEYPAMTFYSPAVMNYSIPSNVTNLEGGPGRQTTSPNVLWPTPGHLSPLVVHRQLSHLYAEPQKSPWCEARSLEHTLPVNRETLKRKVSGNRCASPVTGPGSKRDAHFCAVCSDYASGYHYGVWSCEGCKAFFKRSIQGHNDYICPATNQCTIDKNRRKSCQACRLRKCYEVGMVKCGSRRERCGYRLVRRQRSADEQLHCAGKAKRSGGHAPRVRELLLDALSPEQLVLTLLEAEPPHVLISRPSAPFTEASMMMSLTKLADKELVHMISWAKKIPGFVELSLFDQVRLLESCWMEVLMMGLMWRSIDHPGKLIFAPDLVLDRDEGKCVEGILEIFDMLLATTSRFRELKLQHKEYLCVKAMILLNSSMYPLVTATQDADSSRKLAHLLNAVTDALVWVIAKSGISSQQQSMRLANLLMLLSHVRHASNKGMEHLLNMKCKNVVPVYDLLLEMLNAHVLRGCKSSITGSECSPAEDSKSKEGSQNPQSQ

For the compound `CC1CCCCN1CCCOC(=O)c1ccc(OC2CCCCC2)cc1` (stereo unspecified), the Potency entry in assay [1], in assay [2], in assay [3], in assay [4], in assay [5] and in assay [6] was “inactive” in each case.

Take `CC(C)c1ccc(O)c(C(C)C)c1`: the Potency entry in assay [1], in assay [2], in assay [3], in assay [4], in assay [5] and in assay [7] was “inactive” throughout. Besides, in assay [6], the Potency entry was “inactive”.

As to `CCNc1nc(NC(C)CC)nc(OC)n1` (stereo unspecified), the Potency result in assay [1], in assay [2], in assay [3], in assay [4] and in assay [5] was “inactive” in each case. Further, in assay [7], the Potency is 30.6 µM (active).

Consider `CC(C)(C)c1cc(/C=C2\SC(=N)NC2=O)cc(C(C)(C)C)c1O`, for which the Potency result in assay [1], in assay [2], in assay [3], in assay [4], in assay [5] and in assay [6] was “inactive” in each case.

With `C/C=C/C(=O)Oc1c(CCCCCC(C)C)cc([N+](=O)[O-])cc1[N+](=O)[O-]`, the Potency result in assay [1], in assay [2] and in assay [5] was “inactive” throughout. In addition, the Potency in assay [3] is 61.1 µM (active); in assay [4], 54.5 µM (active); in assay [7] it was 2.17 µM (active).

For the compound `COC(=O)[C@]1(C)CCC[C@@]2(C)[C@H]1CC=C1C=C(C(C)C)CC[C@@H]12`, the Potency result in assay [1], in assay [2], in assay [3], in assay [4], in assay [5] and in assay [7] was “inactive” in each case. In addition, in assay [6], the Potency result is “inactive”.

Consider `Nc1ncnc2c1ncn2[C@@H]1O[C@H](COP(=O)(O)O)[C@@H](O)[C@H]1O`, for which the Potency result in assay [8], in assay [1], in assay [3], in assay [4], in assay [5] and in assay [7] was “inactive” in each case. In addition, the Potency entry in assay [6] was “inactive”.

On to `c1cc2c3c(c1)ccc1cccc(c13)C2`, for which the Potency entry in assay [1], in assay [2], in assay [3], in assay [4], in assay [5] and in assay [6] was “inactive” each time.

`Cc1ccc(N)cc1O`: the Potency result in assay [8], in assay [2], in assay [3], in assay [4] and in assay [5] was “inactive” in each case.

For `CCC(=O)CC(C)CC` (stereo unspecified), the activity change, negative = inhibition in assay [1] is 2.62% [at 0.349 µM]; in assay [7], 19.5% [at 0.349 µM]. The activity change, negative = cytotoxicity in assay [2] is 3.99% [at 0.349 µM]. Further, the viability change, negative = cytotoxic in assay [3] was 4% [at 0.349 µM]; in assay [4], 2.54% [at 0.349 µM]. Besides, the activity change in assay [5] is -0.87% [at 0.349 µM, stronger effect = higher value].

For `CC(C)(c1cc(Br)c(O)c(Br)c1)c1cc(Br)c(O)c(Br)c1`, the Potency entry in assay [1], in assay [2], in assay [3], in assay [4] and in assay [5] was “inactive” in each case. Further, in assay [7], the Potency is 60.9 µM (active) and 64.9 µM (active).

On to `S=C(SSSSSSC(=S)N1CCCCC1)N1CCCCC1`, for which the activity change, negative = inhibition in assay [1] is -8.72% [at 19 µM]. Moreover, the Potency in assay [4] is 7.56 µM (active). In addition, the activity change in assay [5] was -10.5% [at 18.9 µM, stronger effect = higher value].

`Nc1cc(Cl)c([N+](=O)[O-])cc1O`: the Potency entry in assay [1], in assay [2] and in assay [5] was “inactive” throughout.

In the case of `CC(C)c1cccc(C(C)C)c1N1C(=O)c2ccc(O)cc2C1=O`, the Potency entry in assay [1], in assay [2], in assay [4] and in assay [5] was “inactive” throughout. Besides, the Potency in assay [7] is 13.7 µM (active).

As to `C=CC(=O)OCCOCC(CC)(COCCOC(=O)C=C)COCCOC(=O)C=C`, in assay [1], the Potency result is “inactive”. Besides, the Potency was 5.67 µM (active) in assay [3], 7.14 µM (active) in assay [4], 16 µM (active) in assay [5] and 5.67 µM (active) in assay [7].

Turning to `SCCCCCCCCS`, the Potency result in assay [2], in assay [3], in assay [4], in assay [5] and in assay [7] was “inactive” each time.

In the case of `O=C1NCN(c2ccccc2)C12CCN(CCCC(c1ccc(F)cc1)c1ccc(F)cc1)CC2`, the Potency entry in assay [1], in assay [2], in assay [5] and in assay [6] was “inactive” throughout.

Consider `COC(=O)NCCC[Si](OC)(OC)OC`, for which the Potency entry in assay [1], in assay [2], in assay [3], in assay [5], in assay [7] and in assay [6] was “inactive” in each case.

Regarding `CCCCCCOc1cc(C)c(O)c(C)c1C`, the Potency result in assay [1] and in assay [5] was “inactive” in each case. For the same compound, the Potency in assay [4] and in assay [7] was 61.9 µM (active) in each case.

Turning to `Cc1cc(Nc2ccc(O)cc2)ccc1N`, the Potency in assay [4] is 24.2 µM (active). Moreover, the Potency entry in assay [5] and in assay [6] was “inactive” in each case.

`CCC(=O)OCCc1ccccc1`: the Potency entry in assay [1], in assay [2], in assay [5] and in assay [6] was “inactive” throughout.

Turning to `COc1ccc2sc(C(=O)Nc3nnn[nH]3)c(OC(C)C)c2c1`, the Potency entry in assay [1], in assay [2], in assay [5] and in assay [6] was “inactive” each time. Besides, the Potency was 27.2 µM (active) in assay [3] and 6.83 µM (active) in assay [7].

On to `CCCCCCCCCC(=O)N(C)C`, for which the Potency entry in assay [2], in assay [3], in assay [4], in assay [5] and in assay [6] was “inactive” in each case.
